Imprint erasure: inducers of genomic imprint erasure in mouse ES cells. mouse ES Peg3-LacZ reporter, beta-gal luminescence, 40 h. Potency, µM (top dose mostly 60.7 µM), most hits filed as activators. 110,000 compounds, 0.02% hits. AID 1948
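Gelatin-coated wells received 300 freshly trypsinized female ES cells with a Peg3LacZ-Neo reporter on the maternal allele, then incubated 40 hours at 37C. BetaGlo was added for 5 minutes at room temperature before a single luminescence read.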
FLuc inh: blocks Photinus pyralis firefly luciferase activity. purified firefly luciferase, luminescence, 8 min. Potency, µM (highest dose often 57.1 µM), actives largely listed as inhibitors. 72,000 compounds, 2.2% hits; further: nearly all actives have a fitted effect of over 40% in size
Target sequence (P08659 whole entry, looked up): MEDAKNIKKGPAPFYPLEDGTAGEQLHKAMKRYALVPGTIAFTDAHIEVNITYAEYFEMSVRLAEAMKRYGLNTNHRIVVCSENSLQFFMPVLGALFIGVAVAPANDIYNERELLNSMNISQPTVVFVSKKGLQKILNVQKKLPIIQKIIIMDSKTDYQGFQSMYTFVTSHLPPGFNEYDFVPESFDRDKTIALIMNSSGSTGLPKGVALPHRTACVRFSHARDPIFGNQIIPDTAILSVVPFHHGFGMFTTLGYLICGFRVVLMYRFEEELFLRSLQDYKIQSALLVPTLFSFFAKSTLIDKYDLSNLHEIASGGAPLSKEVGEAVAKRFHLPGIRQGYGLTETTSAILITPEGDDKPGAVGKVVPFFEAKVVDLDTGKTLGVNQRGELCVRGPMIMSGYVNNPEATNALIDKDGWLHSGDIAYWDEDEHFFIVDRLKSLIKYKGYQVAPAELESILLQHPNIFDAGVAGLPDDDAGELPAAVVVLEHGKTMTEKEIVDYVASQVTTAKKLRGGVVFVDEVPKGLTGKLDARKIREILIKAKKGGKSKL
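Luminescence read-out after 8 min at room temperature; enzyme reaction used luciferin plus 10 uM ATP (linear range) in imidazole buffer pH 7.2 with KCl, MgCl2, Tween 20 and BSA. Each sample was run as a titration.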
p53ts 32C tox: cytotoxicity in p53ts cells at permissive temperature | H1299-p53A138V at 32C, ATP luminescence viability, 24 h | Potency, µM (titrated, usually from 46.1 µM), usual class: cytotoxic | 130,000 compounds, 0.93% hits; further: nearly all actives have a fitted effect of over 55% in size
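H1299-p53 A138V cells (temperature-sensitive p53) exposed 24 h to up to 46 uM compound at 32C, where p53 is wild-type in conformation. Viability read as ATP luminescence and normalised to DMSO and 100 uM tamoxifen. AC50 fitted with the Hill equation.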
p53ts 39C tox: kills p53ts cells at the nonpermissive temperature; Potency, µM (highest dose often 46.1 µM), usual class: cytotoxic; 130,000 compounds, 1.5% hits; H1299-p53A138V viability at 39C, ATP luminescence, 24 h; further: nearly all actives have a fitted effect of over 55% in size
IkB signaling: suppresses IkB signaling in ABC-DLBCL reporter cells; AID 445; Potency, µM (titrated, usually from 57.1 µM); 110,000 compounds, 0.04% hits; ABC-DLBCL IkBa-CBG/CBR dual luciferase ratio, 4 h; response scale: scaled: untreated 0%, proteasome inhibitor 100%; active means well fitted curve in the direction sought with a large enough effect in the signal ratio, not every such curve was filed as active; inconclusive means small, poorly fitted or top-dose-only effect, or a change in a side signal; the % refers to the signal ratio;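 further: the direction sought is a rising ratio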
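Luminescence ratio of IκBα-fused green versus native red beetle luciferase in OCI-Ly3 cells, 4 h post-doxycycline with compound; red signal alone, scaled from basal (0%) to zero light (-100%), flagged nonspecific or cytotoxic effects.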
Numbers stand for hits; i = inactive; ? = inconclusive; nt = not tested or not shown; ! = a repeat was not active; [ ] = another dose, or the depositor's remark. In the library only some 2.4% were active in any assay of this set; here they are far more common. Unless noted, the call rests on the fitted dose curve; in most records, active means well fitted curve in the direction sought with a large enough effect; inconclusive means small, poorly fitted or top-dose-only effect, or another doubt; inactive means no such curve, though single readings can be large; an effect the other way counts as inactive or inconclusive.

SMILES	Imprint erasure	FLuc inh	p53ts 32C tox	p53ts 39C tox	IkB signaling
CCOC(=O)c1cnc2ccc(C)cc2c1Nc1ccc(N(CC)CC)cc1	i[10.9 µM]	nt	i	13µM	?
Cc1nc2ccc(S(=O)(=O)NC(CC(C)C)C(=O)NCc3ccc(Cl)cc3)cc2s1 (stereo not given)	i[10.9 µM]	nt	i	i	?
Cc1ccc(C)c(N2CCN(C(=O)c3cc4ccc5cccnc5c4[nH]3)CC2)c1	i[10.9 µM]	nt	i	i	i
Cc1ccc(OCc2nc(-c3ccccn3)no2)c(Br)c1	i	5.01µM	10µM	?	i
COC(=O)c1ccc(CSc2nc(N)cc(N)n2)cc1	i	i	12.6µM	?	i
Cc1cc(=O)oc2cc(O)c(CN(C)CC(=O)O)cc12	i[10.9 µM]	i[11.4 µM]	i[9.22 µM]	i[9.22 µM]	i[11.4 µM]
Cc1cccc(CC2C(=O)Nc3ccccc32)c1 (stereo not given)	i[10.9 µM]	nt	i	i	i
c1ccc(OCCSc2nc3ccccc3[nH]2)cc1	nt	nt	i	i	nt
CSc1cccc(NC(=O)CC(c2ccc(F)cc2)N2Cc3ccccc3C2=O)c1 (stereo not given)	i[10.9 µM]	nt	i	i	i
CCOc1ccc(/C=C/c2nc3ccccc3n2S(=O)(=O)c2cccc(Cl)c2)cc1	i[10.9 µM]	nt	13µM	10µM	?
COc1cc(CN(C(=O)COc2ccc(Cl)cc2)c2ccccn2)cc(OC)c1OC	i[10.9 µM]	nt	i	i	i
COc1ccc2nc(SCc3nc(N)nc(Nc4ccccc4)n3)[nH]c2c1	i	13µM	i	i	?
Cc1ccc(NS(=O)(=O)c2ccc3nc(-c4ccccc4)[nH]c3c2)cc1Cl	i[10.9 µM]	nt	?	13µM	?
C=CCN1CCc2c(cc(O)c(O)c2Br)[C@H](c2ccccc2)C1	nt	i	i	i	i
CCc1ccccc1NC(=O)Cn1c(=O)n(CCc2ccccc2)c(=O)c2sc3ccccc3c21	i[10.9 µM]	nt	i	10µM	i
CCCC(=O)Nc1ccc(NC(=O)c2ccccn2)cn1	i	20µM	?	?	?
COc1cc(OC)cc(-c2ncc3ccccn23)c1	nt	nt	i	i	nt
OCc1cc([C@@H](O)CNCCCCCCOCCCCc2ccccc2)ccc1O	i	16µM!	i	13µM	?
Cc1cc(C)nc(N(C#N)CC(=O)N2CCC(C(N)=O)CC2)n1	i	7.94µM	3.98µM	i	i
Cc1ccc(-c2cc(-c3nnc(SCC(=O)N(C)CCC#N)n3N)c3ccccc3n2)cc1	i	13µM	i	i	i
Cc1cccc(OCC(=O)Nc2ccc3c(c2)OCCO3)c1	i	13µM	10µM	?	i
COc1ccc(-n2c(=O)c3ccc(C(=O)NCc4ccc(C)cc4)cc3n(CC(=O)Nc3ccc(C)cc3)c2=O)cc1	i[10.9 µM]	nt	?	5µM	i
CCOc1ccc(C(=O)COC(=O)CC)cc1	i	16µM	i	i	i
Cc1ccc(-n2c(=O)c3ccc(C(=O)NCc4ccco4)cc3n(Cc3ccc(Cl)cc3)c2=O)cc1	i[10.9 µM]	nt	i	13µM	i
COc1cc(OC)cc(-c2nnc(Nc3nc4c(F)cccc4s3)o2)c1	i	i	i	i	i
SMILES	Imprint erasure	FLuc inh	p53ts 32C tox	p53ts 39C tox	IkB signaling
COc1ccc(CNC(=O)c2ccc3c(c2)nc2n3CCCCC2)cc1	i[10.9 µM]	nt	i	?	?
CCOC(=O)c1cc(-c2ccc(F)cc2)n(CCC(=O)Nc2nc3ccc(OC)cc3s2)c1C	i[10.9 µM]	nt	i	i	?
CC1CCN(c2oc(-c3cccs3)nc2S(=O)(=O)c2ccc(Cl)cc2)CC1	i[10.9 µM]	nt	i	i	?
COc1ccc(-c2nnc(Nc3nc4c(OC)cccc4s3)o2)c(OC)c1	i	13µM	?	10µM	?
COc1ccc(-c2nnc(-c3ccc(N)cc3)o2)cc1	i	7.94µM	?	?	i
Cc1ccc(C)c(NC(=O)Cn2nnc(C(=O)NCc3ccccc3Cl)c2N)c1	i[10.9 µM]	nt	i	i	i
O=C(c1ccccc1)c1ccc(N2CCNCC2)cc1	i	i	i	i	i
O[C@@H](c1cc(C(F)(F)F)nc2c(Cl)cc(Cl)cc12)C1CCCCN1 (stereo not given in full)	i[10.9 µM]	nt	nt	nt	nt
Cn1c(C(=O)Nc2ccc3c(c2)OCO3)cc2sccc21	i	7.9µM	?	16µM	i
c1ccc2c(Oc3ccc4c(c3)OCO4)nncc2c1	i	16µM	?	?	i
O=S(=O)(NCCNC/C=C/c1ccc(Br)cc1)c1cccc2cnccc12	i	nt	nt	nt	nt
O=CC(=O)c1ccccc1	i	nt	i[1.84 µM]	i	i
COc1ccc(-n2c(-c3ccc(C)cc3)cc3c2CC(C)(C)CC3=O)c(OC)c1	i[10.9 µM]	nt	i	?	?
COc1cccc(OCc2nc3ccccc3n2C)c1	i[10.9 µM]	nt	?	20µM	i
CCn1c(C)csc1=NC(=O)c1ccccc1O	i	12.6µM	?	?	i
COc1ccc(OC)c(N=c2oc3cc(O)ccc3cc2C(N)=O)c1	i	13µM	i	?	?
c1cncc(CNc2nc(-c3ccoc3)nc3ccccc23)c1	?	i[2.29 µM]	i	i	i[11.4 µM]
CCOC(=O)COc1ccc(/C=C(\C#N)c2nc3ccc(C)cc3[nH]2)cc1OC	i[10.9 µM]	nt	i	i	?
Cc1cccc(N2CCN(C(=O)c3cccn4c(=O)c5cc(Cl)ccc5nc34)CC2C)c1 (stereo not given)	i[10.9 µM]	nt	i	i	i
O=C1c2c(O)ccc([N+](=O)[O-])c2C(=O)c2c([N+](=O)[O-])ccc(O)c21	i	nt	i[1.84 µM]	16µM	?
CCCn1c(=N)n(CC(O)COc2cccc(C)c2)c2ccccc21 (stereo not given)	i	i	i	i	?
C=CCc1c(C)nc2nc(SCC(=O)Nc3ccc(C)c(C)c3)nn2c1C	i[10.9 µM]	nt	i	12.6µM	?
Cc1cc(NCCCN2CCOCC2)n2nc(C)c(-c3ccccc3)c2n1	i	i	i	i	i
CNC(=O)C1CCC(Cn2c(=O)c3sccc3n(CC(=O)NCc3ccccc3)c2=O)CC1 (stereo not given)	i[10.9 µM]	nt	i	i	i
Cc1nc2ccccc2c(=O)n1/N=C/c1cn(-c2ccccc2)nc1-c1cccs1	i	3.2µM	i	i	?
O=C(Nc1ccc2c(c1)OCO2)c1cccs1	i	?	?	?	i
CC1=C(C(=O)Nc2cccnc2)C(c2ccccc2)n2nc(SCc3ccccc3F)nc2N1 (stereo not given)	i[10.9 µM]	nt	i	i	i
Cc1ccc(-n2ncc3c(NC4CCCCC4)ncnc32)cc1C	i[10.9 µM]	nt	i	12.6µM	?
COCCCNC(=O)c1ccc2c(c1)nc1n2CCCCC1	i[10.9 µM]	nt	?	10µM	i

Assay outcomes as filed in PubChem BioAssay.
